Source: PubChem BioAssay (National Center for Advancing Translational Sciences (NCATS))
The sample as a whole holds a higher share of hits than the screen did.
SARS PLP yeast: blocks SARS-CoV papain-like protease in a yeast assay | S. cerevisiae expressing SARS-CoV PLpro, growth rescue | Potency, µM (highest dose often 32.9 µM), most hits filed as activators | hit rate 0.19% among 330,000; calls by dose curve; note: nearly all actives have a fitted effect of over 55% in size
AmpC inh detg: inhibitors of E. coli AmpC beta-lactamase with detergent; AmpC hydrolysis of nitrocefin, absorbance 480 nm, 0.01% Triton; Potency, µM (doses to about 114 µM), most hits filed as inhibitors; hit rate 0.041% among 370,000; AID 485294; note: nearly all actives have a fitted effect of over 25% in size
Target sequence (P00811 whole entry, looked up): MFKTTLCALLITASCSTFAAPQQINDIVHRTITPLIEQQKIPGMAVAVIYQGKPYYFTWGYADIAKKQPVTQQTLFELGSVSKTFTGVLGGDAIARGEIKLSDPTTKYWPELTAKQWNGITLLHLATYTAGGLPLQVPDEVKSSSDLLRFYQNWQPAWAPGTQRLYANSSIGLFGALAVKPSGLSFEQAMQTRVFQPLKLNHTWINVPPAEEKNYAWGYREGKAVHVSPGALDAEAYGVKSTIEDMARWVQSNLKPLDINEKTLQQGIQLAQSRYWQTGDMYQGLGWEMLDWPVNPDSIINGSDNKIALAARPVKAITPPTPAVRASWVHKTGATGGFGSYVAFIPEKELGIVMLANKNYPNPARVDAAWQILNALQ
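20 mM phosphate pH 7.0 + 0.01% (detergent screen) or 0.0001% Triton X-100; 5.3 nM AmpC reagent; cpd preinc 15 min RT; nitrocefin (800 uM stock) to start; A480 q20 s × 4 min; Activity was normalised to no-enzyme and no-compound control wells.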
Shiga inhibitor: inhibitors of Shiga toxin in Vero cells. Vero cells, Shiga toxin protein synthesis inhibition reporter. inhibition, % at 38.7 µM. hit rate 9.2% among 290,000; in the data active = inhibition mostly above about 28%, no sharp cut-off; inactive = mostly below about 43%
CHX counter: affects cycloheximide protein synthesis inhibition readout, counter-screen. cell reporter, cycloheximide protein synthesis inhibition counterscreen. max response, %. hit rate 12% among 300,000; in the data active = max response mostly above about 13%, no sharp cut-off; inactive = mostly below about 14%; note: read at 38.3 µM for the half of the compounds with a filed dose
AmpC no deterg: blocks E. coli AmpC beta-lactamase in detergent-free assay; AmpC nitrocefin hydrolysis, absorbance 480 nm, 0.0001% Triton; AID 485341; P00811; Potency, µM (titrated, usually from 57.1 µM), actives largely listed as inhibitors; hit rate 0.52% among 330,000; note: nearly all actives have a fitted effect of over 20% in size
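AmpC (5.3 nM in the dispensed reagent) in 20 mM phosphate pH 7.0 with 0.01% (detergent screen) or 0.0001% Triton X-100 was preincubated with compounds for 15 min at room temperature. Nitrocefin was then added from an 800 uM solution, and hydrolysis was followed at 480 nm.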
AMA1 RON2 block: inhibitors of Plasmodium falciparum AMA1-RON2 interaction; AlphaScreen AMA1-biotinylated RON2 peptide binding; Potency, µM (doses to about 58.2 µM), actives largely listed as inhibitors; AID 720542; hit rate 0.2% among 360,000; note: nearly all actives have a fitted effect of over 45% in size
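AMA1 (3D7) with his tag at 25 nM final met compounds first, then biotinylated RON2 peptide at 25 nM; detection used donor plus acceptor beads, 10 µg/mL apiece, read by AlphaScreen after 30 min at room temperature.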
Large screens that a line does not name were inactive; ! = a repeat was not active. Unless noted, calls come from the whole dose curve; as a rule, active = well fitted curve in the direction sought with a large enough effect; inconclusive = small, poorly fitted or top-dose-only effect, or another doubt; inactive = no such curve, though single readings can be large; an effect the other way counts as inactive or inconclusive.

COc1ccc(CCNC(=O)c2ccc(N(C)S(=O)(=O)c3ccc(C)cc3)cc2)cc1	AmpC inh detg inconclusive
c1ccc2c(c1)ncn2CCCOc1ccc2c(c1)CCC2	Shiga inhibitor 98, CHX counter 19
Cc1nc(/N=C(\N)Nc2ccccc2)nc2ccccc12	CHX counter 16 (no result: AMA1 RON2 block)
CCn1c(SCC(=O)Nc2cccc(C(C)=O)c2)nnc1C(C)C	none
CCCN(CCC)c1nc(Cl)nc(NCc2ccco2)n1	AmpC no deterg 0.16µM
Cc1ccccc1N=C1NC(=O)/C(=C/c2cccn2C)S1	CHX counter 13
O=C(CCCc1ccccc1)NCCc1ccc(F)cc1	Shiga inhibitor 92, CHX counter 29
CCc1cccc(N2C(=O)CS(=O)(=O)C23C(=O)N(Cc2ccccc2)c2ccc(C)cc23)c1 (stereo not drawn)	none (no result: SARS PLP yeast, Shiga inhibitor, CHX counter, AmpC no deterg, AMA1 RON2 block)
O=C(CNS(=O)(=O)c1ccc(Br)s1)N1CCN(c2ccc(F)cc2)CC1	none
COc1cc2c(cc1NC(=O)COC(=O)Cn1cnc3ccccc31)oc1ccccc12	Shiga inhibitor 79.3, CHX counter 36.2
Cc1ccc2cc(-c3noc(C4CCCCC4)n3)c(=O)[nH]c2c1	none
N/C(=N\OC(=O)c1cccc(Br)c1)c1ccc([N+](=O)[O-])cc1	none
COc1cccc(C(=O)Nc2ccc3c(c2)OCO3)c1OC	Shiga inhibitor 89, CHX counter 48
Cc1ccccc1N1C(=O)CC2(CCCC2)CC1=O	none
Cn1nnc(NC(=S)NC(=O)/C=C/c2ccco2)n1	none
CC(C)(C)C1CCC(C(=O)Nc2nccs2)CC1 (stereo not drawn)	Shiga inhibitor 47
Cc1cc(=O)n2[nH]c(-c3ccccc3)cc2n1	Shiga inhibitor 66 (no result: SARS PLP yeast, AmpC no deterg)
CC(C)=N/N=C1\NC(=O)C(C)S1 (stereo not drawn)	AmpC inh detg inconclusive, CHX counter 29.5
S=c1[nH]nc(-c2cc(-c3ccco3)[nH]n2)n1-c1cccc2ccccc12	AmpC no deterg 18µM
Cc1ccc(CN2C(=O)N/C(=C\c3cccn3-c3cccc(C(=O)O)c3)C2=O)cc1	none
CCNc1nc(-c2cc(C)n(Cc3ccco3)c2C)cs1	Shiga inhibitor 103.9, CHX counter 53.1
O=[N+]([O-])c1ccc(N/N=C/c2c[nH]c3ccccc23)cc1	Shiga inhibitor 61, CHX counter 26
O=C(CSc1nc2ncccc2[nH]1)c1ccc2c(c1)OCO2	Shiga inhibitor 43, CHX counter 39
CC(=O)Nc1sc(C)c(C)c1C(=O)OC(C)C	none
Cc1cccc(OCC(=O)N2CCC(c3ccccc3)C2)c1 (stereo not drawn)	Shiga inhibitor 79, CHX counter 30
COc1cc2cc(C#N)c(SCC(=O)N3CCOCC3)nc2cc1OC	AmpC inh detg inconclusive
Cc1c(C(=O)O)sc2nc(/C=C/c3cccc(F)c3)[nH]c(=O)c12	none
NC(=O)NN=C1CCN2CCCc3cccc1c32	none (no result: SARS PLP yeast, AmpC inh detg, Shiga inhibitor, CHX counter, AmpC no deterg)
CCOC(=O)CN1C(=O)/C(=C/c2cccc(Br)c2)Oc2ccccc21	none
CCCc1cc(=O)[nH]c(SCC(=O)NC2CC2)n1	none (no result: AmpC inh detg, Shiga inhibitor, CHX counter)
CCOc1ccccc1C(=O)Nc1cccc2cccnc12	Shiga inhibitor 19, CHX counter 20
COc1cccc(CN2CC(C(=O)N(C)C3CCOCC3)CCC2=O)c1 (stereo not drawn)	CHX counter 14.4
COc1ccc(OC)c(CNC(=O)c2c(C)oc3ncn(CC(C)C)c(=O)c23)c1	none (no result: SARS PLP yeast, Shiga inhibitor, CHX counter, AmpC no deterg, AMA1 RON2 block)
CC1=CC(C)(C)Nc2ccc(OC(=O)CCN3C(=O)c4ccccc4C3=O)cc21	SARS PLP yeast inconclusive, CHX counter 22
O=C(COc1ccc2c(c1)OCO2)Nc1ccc(Cl)cn1	Shiga inhibitor 69, CHX counter 51
COc1ccc(S(=O)(=O)Nc2cccc(-c3ccc(N4CCCCCC4)nn3)c2)cc1OC	Shiga inhibitor 40.5, CHX counter 35.5
CNc1ccccc1-c1nc2ccccc2n(C)c1=O	AMA1 RON2 block inconclusive
CN1CCN(C2=C(NS(=O)(=O)c3cccs3)C(=O)c3ccccc3C2=O)CC1	none
